Values without a mark were called inactive. Records with an inconclusive call do not appear. Entries that show only a call come without a potency. The source made the active and inactive calls. Unless noted, calls follow the shape of the dose curve; as a rule, active = well fitted curve in the direction sought with a large enough effect in the repeat runs; inconclusive = weak or mixed curves; inactive = no such curve, though single readings can be large; an effect the other way counts as inactive or inconclusive.
Assays:
[1] = qHTS assay to identify small molecule agonists of the estrogen receptor alpha (ER-alpha) signaling pathway in the presence of an antagonist - cell viability counter screen (AID 1259386);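 also: cells exposed to compounds for 22 h at 37 °C before the viability read; nearly all actives have a fitted effect of over 30% in size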; also: potency is read from the fitted curve at half-maximal effect
How it was run: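 Viability counter screen using VM7Luc4E2 (full-length ER-alpha, four ERE-luciferase). The cells were treated with compounds alongside ICI-182,780 10.0nM for 22hr, and live-cell protease fluorescence was quantified with CellTiter-Fluor.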

[2] = molecular target: Progesterone receptor (Homo sapiens) (UniProt P06401); experiment: qHTS assay to identify small molecule agonists of the progesterone receptor (PR) signaling pathway (AID 1346784; calls by dose curve; also: nearly all actives have a fitted effect of over 30% in size)
How it was run: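 HEK 293T PR-UAS-bla reporter cells, 2% charcoal-stripped FBS; 6 hr settle at 37C/5% CO2, compound (DMSO) 16 hr, LiveBLAzer B/G FRET substrate 2 hr RT, fluorescence intensity read.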

[3] = qHTS assay to identify small molecule antagonists of the progesterone receptor (PR) signaling pathway - cell viability counter screen (AID 1346798); also: series mostly up to about 92 µM; nearly all actives have a fitted effect of over 50% in size
How it was run: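 Luminescence readout (CellTiter-Glo, 30 min, RT) of viability in PR-UAS-bla HEK293T cells exposed to compound and R5020 agonist for 16 hr at 37C, 5% CO2; run in the same wells as the beta-lactamase reporter read.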

[4] = qHTS assay to identify small molecule agonists of the progesterone receptor (PR) signaling pathway - cell viability counter screen (AID 1346799; calls by dose curve; also: nearly all actives have a fitted effect of over 45% in size)
How it was run: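 HEK293T PR-UAS-bla, 3,000 cells/well, 2% charcoal-stripped FBS; 6 h settle, compound 16 h at 37C/5% CO2; LiveBLAzer 2 h RT, then CellTiter-Glo 30 min RT, luminescence read.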

[5] = qHTS assay to identify small molecule antagonists of the TGF-beta/Smad signaling pathway - cell viability counter screen (AID 1346824); also: nearly all actives have a fitted effect of over 50% in size
How it was run: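 SBE-bla HEK 293T cells, incubated overnight, then compound plus 0.25 ng/mL TGF-beta1 (stock added) for 5 hr at 37 C. Viability was read in the same wells by CellTiter-Glo luminescence after 30 min at room temperature.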

[6] = qHTS assay to identify small molecule agonists of the TGF-beta/Smad signaling pathway - cell viability counter screen (AID 1346829); also: top concentration of the series differs between compounds; nearly all actives have a fitted effect of over 45% in size
How it was run: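 CellTiter-Glo luminescence readout; SBE-bla HEK 293T cells, overnight plating, compound 5 hr at 37 C/5% CO2, then bla substrate 2 hr RT, then CellTiter-Glo 30 min RT.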

[7] = qHTS assay to identify small molecule agonists of the TGF-beta/Smad signaling pathway (AID 1346859; active = well fitted activation curve with a large enough effect in the signal ratio in the repeat runs, not every such curve was filed as active; the % refers to the signal ratio; also: series mostly up to about 77 µM)
How it was run: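 Read-out: fluorescence at 460 and 530 nm (405 nm excitation) after a 2 hr room-temperature incubation with beta-lactamase FRET substrate. SBE-bla HEK 293T cells had been treated with test compounds for 5 hr at 37 C.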

[8] = Human pregnane X receptor (PXR) small molecule agonists, qHTS cell viability counter screen (AID 1346977); also: nearly all actives have a fitted effect of over 50% in size
How it was run: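 Fluorescence read-out (CellTiter-Fluor) of viability in PXR-Luc HepG2 cells, multiplexed with the luciferase agonist read. Compounds in DMSO added after 5hr plating; 24hr total exposure at 37C, 5% CO2.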

[9] = Caspase-3/7 induction in CHO-K1 cells by small molecules, qHTS assay (AID 1346980); also: nearly all actives have a fitted effect of over 15% in size
How it was run: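 Wild-type CHO-K1 cells exposed to compounds for 17hr at 37 C, 5% CO2. Caspase-3/7 activity then measured by Caspase-Glo 3/7 luminescence after 30min at room temperature.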

[10] = Caspase-3/7 induction in HepG2 cells by small molecules, qHTS cell viability counter screen (AID 1346981); also: nearly all actives have a fitted effect of over 30% in size; also: potency is read from the fitted curve at half-maximal effect
How it was run: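 Viability determined by CellTiter-Fluor fluorescence in HepG2 wells also used for the luminescent Caspase-Glo 3/7 read. Compounds were present for 16 hr at 37 C, 5% CO2 before reagent addition.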

[11] = molecular target: Nuclear receptor subfamily 1 group I member 2 (Homo sapiens) (UniProt O75469); experiment: Human pregnane X receptor (PXR) small molecule agonists, qHTS assay (AID 1346982); also: nearly all actives have a fitted effect of over 35% in size; also: potency is read from the fitted curve at half-maximal effect
How it was run: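 Compound-induced hPXR transactivation of a CYP3A4 luciferase reporter was scored in HepG2 PXR-Luc cells over 24 hr at 37 C, 5% CO2, by luminescence.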

[12] = molecular target: Acetylcholinesterase (Homo sapiens) (UniProt P22303); experiment: Acetylcholinesterase (AChE) small molecule antagonists: colormetric cell-based qHTS assay (AID 1347395; calls by dose curve; also: nearly all actives have a fitted effect of over 30% in size)
How it was run: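 SH-SY5Y cells; cpd 30 min 37 C; + DTNB/acetylthiocholine, 90 min 37 C; colorimetric thiocholine read; qHTS.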

[13] = molecular target: Acetylcholinesterase (Homo sapiens) (UniProt P22303); experiment: Acetylcholinesterase (AChE) small molecule antagonists: enzyme-based qHTS assay (AID 1347397; calls by dose curve; also: nearly all actives have a fitted effect of over 55% in size); settings: Potency: AChE enzyme activity inhibition
How it was run: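 Enzyme inhibition was scored from DTNB-detected thiocholine formed by recombinant human AChE acting on acetylthiocholine. The 30 min compound preincubation and 10 min substrate reaction were both run at room temperature, with DMSO as vehicle control.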

[14] = molecular target: Thyrotropin-releasing hormone receptor (Homo sapiens) (UniProt P34981); experiment: qHTS assay to identify small molecule antagonists of the thyrotropin-releasing hormone receptor (TRHR) signaling pathway (AID 1346877; active = well fitted inhibition curve with a large enough effect in the repeat runs, not every such curve was filed as active; also: series mostly up to about 51 µM)
How it was run: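 Following an 18 h incubation at 37 °C and a 2 h calcium dye load, TRHR-HEK293 cells were exposed to compound (5 min, room temperature) and challenged with TRH, 1 nM final.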

[15] = molecular target: Thyrotropin-releasing hormone receptor (Homo sapiens) (UniProt P34981); experiment: qHTS assay to identify small molecule agonists of the thyrotropin-releasing hormone receptor (TRHR) signaling pathway (AID 1346891; calls by dose curve;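 also: HEK293 cells expressing TRHR with calcium dye readout; series mostly up to about 58 µM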)
How it was run: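 HEK293/TRHR cells, 1500 per well, 18 h 37 °C; Ca dye 2 h 37 °C; pin-tool compound addition (agonist mode); kinetic fluorescence 3 min, 1 s reads; 15 concentrations, triplicate.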

[16] = Caspase-3/7 induction in HepG2 cells by small molecules, qHTS assay (AID 1346978); also: nearly all actives have a fitted effect of over 15% in size
How it was run: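 Wild-type HepG2 cells, 2,000/well, settled 5 hr at 37 C and 5% CO2, then compound-treated for 17 hr; caspase-3/7 activity read by luminescent Caspase-Glo 3/7 after 30 min at room temperature.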

[17] = Caspase-3/7 induction in CHO-K1 cells by small molecules, qHTS cell viability counter screen (AID 1346979); also: nearly all actives have a fitted effect of over 35% in size; also: potency is read from the fitted curve at half-maximal effect
How it was run: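 CHO-K1 wt, 1,500 cells/well; 5hr pre-incubation 37C/5% CO2; compound pin transfer (DMSO); 16hr exposure; CellTiter-Fluor added, 1hr, fluorescence read.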

[18] = molecular target: Nuclear receptor subfamily 1 group I member 2 (Rattus norvegicus) (UniProt Q9R1A7); experiment: Rat pregnane X receptor (rPXR) activation by small molecules, qHTS assay (AID 1346983); settings: rPXR luciferase reporter cells, One-Glo luminescence, 24 h; max activation: active compounds read high; also: nearly all actives have a fitted effect of over 20% in size
How it was run: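 Cell-based rPXR activation assay: rPXR cells, 2,000 per well, rested 5hr at 37 C, then exposed to compounds in DMSO for 24 hr at 37 C. Luciferase activity read by One-Glo luminescence after 30 min at room temperature.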

[19] = molecular target: Nuclear receptor subfamily 1 group I member 2 (Homo sapiens) (UniProt O75469); experiment: CYP3A4 induction through human pregnane X receptor (PXR) by small molecules, qHTS assay (AID 1346984); also: potency is read from the fitted curve at half-maximal effect; nearly all actives have a fitted effect of over 40% in size
How it was run: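 Readings come from a luciferase reporter: DPX-2 cells, which are HepG2 cotransfected with PXR and a CYP3A4-promoter construct, were exposed to test compounds for 24 h at 37C before One-Glo detection.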

Sequence of Thyrotropin-releasing hormone receptor (Homo sapiens) (P34981 whole entry, looked up): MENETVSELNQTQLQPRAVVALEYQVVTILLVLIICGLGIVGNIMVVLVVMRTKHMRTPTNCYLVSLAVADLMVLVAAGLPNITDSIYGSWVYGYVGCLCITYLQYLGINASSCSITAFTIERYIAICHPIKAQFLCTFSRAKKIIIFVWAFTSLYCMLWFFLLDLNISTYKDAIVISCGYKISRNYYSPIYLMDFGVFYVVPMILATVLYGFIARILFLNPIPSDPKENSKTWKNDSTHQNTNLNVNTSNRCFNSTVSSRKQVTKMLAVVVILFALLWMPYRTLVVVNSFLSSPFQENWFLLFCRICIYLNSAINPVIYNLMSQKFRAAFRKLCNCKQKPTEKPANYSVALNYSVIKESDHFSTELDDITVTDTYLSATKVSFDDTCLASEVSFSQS
Sequence of Progesterone receptor (Homo sapiens) (P06401 whole entry, looked up): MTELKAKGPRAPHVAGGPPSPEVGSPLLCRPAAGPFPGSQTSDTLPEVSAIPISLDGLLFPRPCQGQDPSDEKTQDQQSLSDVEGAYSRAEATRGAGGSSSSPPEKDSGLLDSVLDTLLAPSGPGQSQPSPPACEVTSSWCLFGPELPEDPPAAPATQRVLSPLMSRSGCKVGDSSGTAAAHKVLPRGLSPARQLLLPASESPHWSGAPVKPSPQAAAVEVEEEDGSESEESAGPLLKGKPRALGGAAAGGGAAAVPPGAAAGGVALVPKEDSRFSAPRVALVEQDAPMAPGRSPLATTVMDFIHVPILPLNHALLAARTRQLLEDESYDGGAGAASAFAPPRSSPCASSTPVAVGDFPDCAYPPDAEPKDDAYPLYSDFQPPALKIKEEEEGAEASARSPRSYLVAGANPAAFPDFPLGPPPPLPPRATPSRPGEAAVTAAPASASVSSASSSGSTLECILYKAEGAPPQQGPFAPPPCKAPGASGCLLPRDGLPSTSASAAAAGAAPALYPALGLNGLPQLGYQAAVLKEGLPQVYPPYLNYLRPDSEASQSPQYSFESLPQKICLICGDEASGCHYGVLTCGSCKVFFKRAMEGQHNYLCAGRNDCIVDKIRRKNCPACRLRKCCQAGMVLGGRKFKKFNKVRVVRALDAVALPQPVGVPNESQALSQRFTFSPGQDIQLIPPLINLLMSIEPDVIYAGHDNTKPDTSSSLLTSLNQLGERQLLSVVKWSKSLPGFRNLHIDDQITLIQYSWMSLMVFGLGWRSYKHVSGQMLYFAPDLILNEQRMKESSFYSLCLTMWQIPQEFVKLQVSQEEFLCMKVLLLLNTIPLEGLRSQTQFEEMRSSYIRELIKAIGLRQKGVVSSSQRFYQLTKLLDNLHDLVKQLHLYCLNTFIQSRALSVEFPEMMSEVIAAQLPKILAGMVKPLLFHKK
Sequence of Nuclear receptor subfamily 1 group I member 2 (Homo sapiens) (O75469 whole entry, looked up): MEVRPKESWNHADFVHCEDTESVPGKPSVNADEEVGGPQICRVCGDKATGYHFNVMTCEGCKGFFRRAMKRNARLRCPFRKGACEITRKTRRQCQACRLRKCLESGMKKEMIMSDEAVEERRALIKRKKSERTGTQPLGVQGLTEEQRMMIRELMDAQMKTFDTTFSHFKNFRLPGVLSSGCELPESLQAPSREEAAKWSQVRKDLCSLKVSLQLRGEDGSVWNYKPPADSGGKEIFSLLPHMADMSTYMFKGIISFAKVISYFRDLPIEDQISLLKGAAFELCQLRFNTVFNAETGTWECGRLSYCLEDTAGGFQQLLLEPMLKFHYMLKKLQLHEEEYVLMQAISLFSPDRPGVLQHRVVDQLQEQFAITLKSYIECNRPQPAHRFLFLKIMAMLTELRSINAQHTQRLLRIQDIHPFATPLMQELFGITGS
Sequence of Acetylcholinesterase (Homo sapiens) (P22303 whole entry, looked up): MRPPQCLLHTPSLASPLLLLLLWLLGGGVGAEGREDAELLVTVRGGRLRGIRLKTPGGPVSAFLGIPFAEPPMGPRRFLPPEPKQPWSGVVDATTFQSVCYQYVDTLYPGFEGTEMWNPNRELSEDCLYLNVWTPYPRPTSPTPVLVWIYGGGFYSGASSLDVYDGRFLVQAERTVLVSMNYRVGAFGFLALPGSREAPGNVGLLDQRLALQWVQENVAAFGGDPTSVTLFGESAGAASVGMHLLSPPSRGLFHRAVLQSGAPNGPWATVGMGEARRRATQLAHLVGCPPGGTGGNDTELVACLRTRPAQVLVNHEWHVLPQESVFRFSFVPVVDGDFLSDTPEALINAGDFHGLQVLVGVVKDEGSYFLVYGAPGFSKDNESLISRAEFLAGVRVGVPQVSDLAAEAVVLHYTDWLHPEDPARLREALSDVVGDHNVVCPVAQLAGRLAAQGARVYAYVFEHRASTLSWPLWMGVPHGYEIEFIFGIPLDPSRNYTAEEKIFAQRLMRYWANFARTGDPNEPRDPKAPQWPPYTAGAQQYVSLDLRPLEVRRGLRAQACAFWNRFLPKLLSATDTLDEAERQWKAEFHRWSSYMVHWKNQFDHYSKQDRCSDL
Sequence of Nuclear receptor subfamily 1 group I member 2 (Rattus norvegicus) (Q9R1A7 whole entry, looked up): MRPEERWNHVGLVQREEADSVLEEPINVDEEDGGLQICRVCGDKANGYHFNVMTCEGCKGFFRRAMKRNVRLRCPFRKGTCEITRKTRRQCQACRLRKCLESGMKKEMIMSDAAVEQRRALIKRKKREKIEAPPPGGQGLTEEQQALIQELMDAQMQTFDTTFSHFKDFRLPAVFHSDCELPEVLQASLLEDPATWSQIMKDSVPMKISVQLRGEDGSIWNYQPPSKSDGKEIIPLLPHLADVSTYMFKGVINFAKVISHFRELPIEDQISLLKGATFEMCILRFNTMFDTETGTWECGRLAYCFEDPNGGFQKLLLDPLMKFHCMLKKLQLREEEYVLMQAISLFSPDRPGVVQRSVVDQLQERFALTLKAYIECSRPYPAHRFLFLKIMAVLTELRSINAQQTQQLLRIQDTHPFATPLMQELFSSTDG

Structure (SMILES)	Potency [1]	Potency [2]	Potency [3]	Potency [4]	Potency [5]	Potency [6]	outcome [7]	Potency [8]	Potency [9]	Potency [10]	Potency [11]	Potency [12]	Potency [13]	Potency [14]	Potency [15]	Potency [16]	Potency [17]	max activation [18]	Potency [19]
O=NN1CCNCC1	inactive	inactive	inactive	inactive	inactive	inactive	inactive	inactive	inactive	inactive	inactive	inactive	inactive	–	–	–	–	–	–
ClCc1cccc(Cl)c1	inactive	inactive	inactive	inactive	inactive	–	inactive	inactive	inactive	inactive	inactive	inactive	inactive	inactive	inactive	inactive	inactive	–	–
CCC(Br)(CC)C(=O)NC(N)=O	inactive	inactive	inactive	–	inactive	inactive	inactive	inactive	inactive	inactive	inactive	inactive	inactive	inactive	inactive	inactive	inactive	–	–
CCc1ccc(C(=O)NN(C(=O)c2cc(C)cc(C)c2)C(C)(C)C)cc1	5.45 µM (active)	inactive	inactive	–	inactive	inactive	inactive	inactive	inactive	9.69 µM (active)	inactive	inactive	inactive	inactive	–	inactive	27.3 µM (active)	–	–
N#C/C(N)=C(/N)C#N	inactive	inactive	inactive	inactive	inactive	–	inactive	inactive	–	inactive	inactive	inactive	inactive	inactive	inactive	inactive	inactive	–	–
CC1(C)[C@H](C=C(Cl)Cl)[C@@H]1C(=O)O[C@@H](C#N)c1cccc(Oc2ccccc2)c1	inactive	inactive	inactive	–	inactive	inactive	inactive	inactive	inactive	–	4.33 µM (active)	inactive	inactive	–	inactive	inactive	inactive	–	–
CC/C(=N\OC/C=C/Cl)C1=C(O)CC(C2CCOCC2)CC1=O (stereo unspecified)	inactive	inactive	inactive	inactive	inactive	–	inactive	inactive	–	inactive	inactive	inactive	inactive	–	–	inactive	inactive	–	–
Clc1ccc(C(OCCN2CCCCC2)c2ccccc2)cc1 (stereo unspecified)	inactive	inactive	inactive	inactive	inactive	inactive	–	–	inactive	inactive	inactive	inactive	inactive	–	inactive	inactive	inactive	-3.11%	12.6 µM (active)
BrCC(Br)C1CCC(Br)C(Br)C1 (stereo unspecified)	inactive	inactive	inactive	inactive	–	–	inactive	inactive	inactive	inactive	48.3 µM (active)	inactive	inactive	inactive	inactive	inactive	inactive	–	–
O=C(NC(=O)c1c(F)cccc1F)Nc1cc(Cl)c(Oc2ncc(C(F)(F)F)cc2Cl)c(Cl)c1	inactive	inactive	inactive	inactive	inactive	inactive	–	inactive	inactive	inactive	8.27 µM (active)	inactive	inactive	inactive	inactive	inactive	52.2 µM (active)	–	–
O=C(NC(=O)c1c(F)cccc1F)Nc1ccc(OC(F)(F)C(F)OC(F)(F)F)c(Cl)c1 (stereo unspecified)	inactive	inactive	inactive	inactive	inactive	inactive	inactive	inactive	inactive	–	inactive	inactive	inactive	–	–	inactive	inactive	–	–
ClCc1ccccc1	inactive	inactive	inactive	inactive	inactive	inactive	inactive	inactive	–	–	60.8 µM (active)	inactive	inactive	–	–	inactive	inactive	–	–
CCOP(O)OCC	inactive	inactive	inactive	inactive	inactive	–	inactive	inactive	inactive	–	inactive	inactive	inactive	inactive	–	inactive	inactive	–	–
c1ccoc1	inactive	inactive	inactive	inactive	inactive	inactive	inactive	inactive	inactive	inactive	inactive	inactive	inactive	–	–	inactive	inactive	–	–
CCOP(=S)(OCC)Oc1cc(Cl)c(Br)cc1Cl	inactive	inactive	inactive	inactive	–	inactive	inactive	inactive	inactive	–	61.1 µM (active)	–	–	–	–	inactive	inactive	–	–
